Source: PubChem BioAssay (NCATS)
Results filed as inconclusive are left out. Activity calls are given as the source filed them. Unless noted, calls follow the shape of the dose curve; as a rule, active = well fitted curve in the direction sought with a large enough effect; inconclusive = small, poorly fitted or top-dose-only effect, or another doubt; inactive = no such curve, though single readings can be large; an effect the other way counts as inactive or inconclusive.

Assays:
[1] = target: Lysosomal acid glucosylceramidase (Homo sapiens) (UniProt P04062); assay: Glucocerebrosidase-p2 (AID 348; in the data active = potency below about 10 µM; also: potency is read from the fitted curve at half-maximal effect); settings: purified GBA, blue fluorogenic substrate, 40 min
How it was run: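 Normal human glucocerebrosidase (0.2 nM) with blue fluorogenic substrate (80 uM final) in citrate/phosphate pH 5.9 with 10mM sodium taurocholate, 0.01% tween-20; 40 min RT, NaOH/glycine stop; fluorescence Ex 365/Em 440; AC50 from a titration from 0.6 nM upwards.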

[2] = AP1 Signaling Pathway (AID 357; active = well fitted curve in either direction with a large enough effect, not every such curve was filed as active; also: % is scaled to controls: 0 for no effect and ±100 for the full control effect); settings: ME-180 AP-1-bla reporter, EGF-induced, beta-lactamase ratio, 5 h; at 7.69 µM (top of the series) unless noted
How it was run: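 Modulation of EGF-driven AP-1 transcription was assessed with a beta-lactamase reporter in ME-180 cells. Compound and EC50 EGF were co-incubated 5 hours at 37 °C before 2.5-hour CCF4 loading at room temperature and dual-emission reading.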

[3] = target: Cytochrome P450 1A2 (Homo sapiens) (UniProt P05177); assay: p450-cyp1a2 (AID 410; calls by dose curve; also: potency is read from the fitted curve at half-maximal effect;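 as to activity change, negative = inhibition: -100% = full effect of reference inhibitor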); settings: recombinant CYP1A2, luciferin-ME demethylation, luminescence; series mostly up to 57 µM
How it was run: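 Luminescent demethylation readout: Luciferin-ME (100uM, equal to Km) turned over by 20nM CYP1A2 for 60 min at room temperature after NADPH regeneration addition, following 10 min compound preincubation. Normalization used 57 uM furafylline as full inhibition.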

[4] = NFAT Signaling Pathway (AID 444; active = well fitted curve in either direction with a large enough effect, not every such curve was filed as active;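 also: carbachol stimulus at about its EC50 of 1 µM final; % is scaled to controls: 0 for no effect and ±100 for the full control effect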); settings: Jurkat NFAT-bla M1, carbachol, beta-lactamase ratio, 5 h; at 7.69 µM (top of the series) unless noted
How it was run: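 Read-out: CCF4 FRET ratio (460 nm/530 nm) after 1 h RT dye loading, used for %activity and AC50 from titration series. Cells: Jurkat NFAT-β-lactamase/M1 line, treated with compound plus 1 uM carbachol for 5 h, 37 °C.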

[5] = Stat Signaling Pathway (AID 446; active = well fitted curve in either direction with a large enough effect, not every such curve was filed as active;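 also: ME-180 cervical cancer cells given 40 pM IL-6 alongside compound; SIE-controlled beta-lactamase reporter measured as 460/530 nm FRET emission ratio; % is scaled to controls: 0 for no effect and ±100 for the full control effect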); settings: ME-180 (cervical carcinoma) SIE beta-lactamase reporter, IL-6 stimulated, 5 h; at 7.69 µM (top of the series) unless noted
How it was run: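 Normalization used AC90 stimulation (300 pM IL-6) and AC90 inhibition (125 nM pan-JAK inhibitor at 40 pM IL-6). The underlying signal is SIE-driven beta-lactamase in ME-180 cells after 5 h IL-6 exposure with compound.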

[6] = target: Glucocorticoid receptor (Homo sapiens) (UniProt P04150); assay: GR-GFP Redistribution (AID 450;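 active = compounds whose dose series gives a full or clear partial fitted curve of increased nuclear translocation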; also: potency is read from the fitted curve at half-maximal effect); settings: U2OS GR-GFP nuclear translocation, laser cytometry, 2 h
[7] = target: Glucocorticoid receptor (Homo sapiens) (UniProt P04150); assay: GR-EFC Redistribution (AID 451; calls by dose curve; also: potency is read from the fitted curve at half-maximal effect); settings: CHO-K1 GR-EFC translocation, beta-gal luminescence, 2 h
How it was run: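 Translocation of GR-ED fusion to nuclear EA restores b-gal, read by luminescence after 1 h room-temperature detection. Engineered CHO-K1 biosensor cells, 1,000/well, exposed 2 h at 37 C to titrations up to 46 uM final.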

[8] = target: Cytochrome P450 3A4 (Homo sapiens) (UniProt P08684); assay: qHTS Assay for Activators of Cytochrome P450 3A4 (AID 885); settings: recombinant CYP3A4, Luciferin-PPXE luminescence, 60 min; series mostly up to 57.1 µM; also: nearly all actives have a fitted effect of over 65% in size
How it was run: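 Human CYP3A4 dealkylates Luciferin-PPXE to luciferin, which luciferase detection converts to light. Substrate was at its KM (25uM), buffer 200mM KPO4, reaction 60 min at RT.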

[9] = qHTS Assay for Lipid Storage Modulators (AID 1519; calls by dose curve); settings: Drosophila S3 cells, BODIPY lipid droplet/cell ratio, laser cytometry, cells loaded with oleic acid; for activity change, negative = inhibition: at 57.5 µM (top of the series)
How it was run: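 Cells seeded at 5,000 per well were treated with compounds over a concentration series and loaded with oleic acid (400 uM, as added). Lipid droplet fluorescence (488 nm excitation, 500-530 nm channel) was read by laser-scanning cytometry and normalized to 20 uM Triacsin C.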

[10] = target: Dual specificity protein kinase CLK4 (Homo sapiens) (UniProt Q9HAZ1); assay: qHTS Assay for Inhibitors of CDC-like Kinase 4 (Kinase-Glo Assay) (AID 1770); settings: recombinant Clk4, Kinase-Glo ATP depletion luminescence; series mostly up to 66.7 µM; also: nearly all actives have a fitted effect of over 65% in size; also: potency is read from the fitted curve at half-maximal effect
How it was run: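 25 nM Clk4 with 100 uM RS repeat peptide and 1 uM ATP (final) in Tris pH7.5, 10 mM MgCl2, 4.5 h at room temperature. Remaining ATP measured by Kinase-Glo luciferase luminescence.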

[11] = target: Dual specificity protein kinase CLK4 (Homo sapiens) (UniProt Q9HAZ1); assay: qHTS Assay for Inhibitors of CDC-like Kinase 4 (ADP-Glo Assay) (AID 1771); settings: recombinant CLK4, ADP-Glo luminescence; series mostly up to 80 µM; also: nearly all actives have a fitted effect of over 70% in size; also: potency is read from the fitted curve at half-maximal effect
How it was run: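 ADP production was read by ADP-Glo luminescence after residual ATP depletion, following 1 h room-temperature reaction of 25 nM Clk4, 1 uM ATP and 100 uM RS peptide with MgCl2, EGTA, DTT and Triton X-100.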

[12] = target: Dual specificity protein kinase CLK4 (Homo sapiens) (UniProt Q9HAZ1); assay: qHTS Assay for Inhibitors of CDC-like Kinase 4 (ADP-FP Assay) (AID 1795); settings: Transcreener ADP fluorescence polarization; series mostly up to 50 µM; also: nearly all actives have a fitted effect of over 60% in size; also: potency is read from the fitted curve at half-maximal effect
How it was run: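 Recombinant Clk4 (6.25 nM) phosphorylated 100 uM RS repeat peptide with 1 uM ATP in 25 mM Tris pH 7.5, 10 mM MgCl2, 0.5 mM EGTA, 2.5 mM DTT, 0.01% Triton X-100 for 1 h. ADP was detected by Transcreener ADP2 competitive fluorescence polarization after 30 min at room temperature.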

[13] = target: Ubiquitin carboxyl-terminal hydrolase 1 (Homo sapiens) (UniProt O94782); assay: Inhibitors of USP1/UAF1: Pilot qHTS (AID 504865); settings: purified USP1/UAF1, Ub-rhodamine cleavage fluorescence; series mostly up to 54.9 µM;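 also: rhodamine fluorescence freed from ubiquitin-rhodamine substrate followed over time; top concentration of the series differs between compounds; % is scaled to controls: 0 for no effect and ±100 for the full control effect; nearly all actives have a fitted effect of over 35% in size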
How it was run: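 USP1/UAF1 complex at 1 nM preincubated 15 min at room temperature with compound, then Ub-Rho substrate added at 150 nM final. Fluorescence (480/540 nm) read kinetically in 50 mM HEPES pH 7.8, 0.5 mM EDTA, 1 mM TCEP, 0.1 mg/ml BSA, 0.01% Tween-20.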

[14] = Primary qHTS for small molecule stabilizers of the endoplasmic reticulum resident proteome: Secreted ER Calcium Modulated Protein (SERCaMP) assay (AID 1508630); settings: SH-SY5Y GLuc-SERCaMP (Gaussia luciferase released on ER calcium loss) secretion, thapsigargin, luminescence; series mostly up to 38.4 µM; also: % is scaled to controls: 0 for no effect and ±100 for the full control effect
How it was run: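 The SH-SY5Y reporter protocol was run at 3 concentrations up to 38.3 uM (primary) or 11 concentrations (follow-up): 16 h compound, 100 nM thapsigargin for 4 h, then extracellular luciferase luminescence.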

[15] = target: Mitogen-activated protein kinase 10 (Mus musculus) (UniProt Q61831); assay: JNK3 AlphaScreen Assay (AID 530; active = well fitted curve in either direction with a large enough effect, not every such curve was filed as active); settings: JNK3 lysate, c-Jun phosphorylation; series mostly up to 57.1 µM
How it was run: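 qHTS titrations with 15 min compound pre-incubation before adding ATP (10 uM final). Read-out: AlphaScreen of Ser73-phosphorylated biotin-GST-cJun using HepG2 lysate JNK3 activated by IL-1β and TNFα.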

[16] = target: 3',5'-cyclic-AMP phosphodiesterase 4B (Homo sapiens) (UniProt Q07343); assay: qHTS Assay for Inhibitors of PDE-IV (AID 607; active = well fitted activation curve with a large enough effect in the main read-out, with a control signal flat, not every such curve was filed as active; also: % of control where 0% means no effect); settings: HEK293 ACTOne CNG channel cells, membrane potential fluorescence; series mostly up to 22.9 µM
How it was run: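 HEK293 ACTOne cells with CNG channel (1000/well), endogenous PDE4; membrane potential dye, compounds up to 22.9 uM final. Fluorescence Ex 535/Em 590; RO 20-1724 (100 uM final) as reference.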

[17] = target: Cytochrome P450 2C19 (Homo sapiens) (UniProt P33261); assay: qHTS Assay for Inhibitors and Substrates of Cytochrome P450 2C19 (AID 899); settings: recombinant CYP2C19, luciferin-H EGE luminescence; series mostly up to 57.1 µM; also: potency is read from the fitted curve at half-maximal effect; nearly all actives have a fitted effect of over 60% in size
How it was run: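 5nM enzyme + 10uM Luciferin-H EGE (=KM), 50mM KPO4; cpd pin-transferred, 10 min 37C; NADPH regen, 60 min 37C; stopped w/ luciferin detection reagent, 20 min; luminescence. Normalized to 57uM ketoconazole (AC100).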

[18] = measured here: cell count channel max response
[19] = measured here: lipid channel max response

Chain of Lysosomal acid glucosylceramidase (Homo sapiens) (P04062 whole entry, looked up): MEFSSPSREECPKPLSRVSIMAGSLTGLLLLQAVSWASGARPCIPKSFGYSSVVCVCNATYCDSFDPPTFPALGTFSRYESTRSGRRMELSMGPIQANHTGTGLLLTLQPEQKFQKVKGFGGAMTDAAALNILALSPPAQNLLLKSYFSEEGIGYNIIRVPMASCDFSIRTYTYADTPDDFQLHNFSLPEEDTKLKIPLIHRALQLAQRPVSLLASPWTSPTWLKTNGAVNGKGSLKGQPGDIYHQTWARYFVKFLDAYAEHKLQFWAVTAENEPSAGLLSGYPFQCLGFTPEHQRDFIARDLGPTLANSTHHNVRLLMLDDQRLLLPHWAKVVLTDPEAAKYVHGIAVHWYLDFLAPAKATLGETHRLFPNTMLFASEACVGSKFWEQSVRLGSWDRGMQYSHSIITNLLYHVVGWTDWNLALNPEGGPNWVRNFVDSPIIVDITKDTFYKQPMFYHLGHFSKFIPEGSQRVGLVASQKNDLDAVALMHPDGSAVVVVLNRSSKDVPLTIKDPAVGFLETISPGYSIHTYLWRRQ
Chain of Dual specificity protein kinase CLK4 (Homo sapiens) (Q9HAZ1 whole entry, looked up): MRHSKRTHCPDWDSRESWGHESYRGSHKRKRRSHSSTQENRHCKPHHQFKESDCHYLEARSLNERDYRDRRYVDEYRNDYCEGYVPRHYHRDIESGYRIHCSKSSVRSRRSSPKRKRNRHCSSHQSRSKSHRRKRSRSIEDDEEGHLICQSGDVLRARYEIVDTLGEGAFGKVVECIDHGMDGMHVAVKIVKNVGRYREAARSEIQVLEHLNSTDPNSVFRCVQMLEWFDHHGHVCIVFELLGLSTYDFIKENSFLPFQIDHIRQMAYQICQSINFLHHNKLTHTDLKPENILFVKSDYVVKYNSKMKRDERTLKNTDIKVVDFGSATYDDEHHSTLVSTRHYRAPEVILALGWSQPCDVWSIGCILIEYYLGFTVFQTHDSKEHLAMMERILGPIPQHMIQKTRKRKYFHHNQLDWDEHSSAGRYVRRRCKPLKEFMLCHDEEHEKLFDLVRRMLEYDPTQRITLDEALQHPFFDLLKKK
Chain of Cytochrome P450 1A2 (Homo sapiens) (P05177 whole entry, looked up): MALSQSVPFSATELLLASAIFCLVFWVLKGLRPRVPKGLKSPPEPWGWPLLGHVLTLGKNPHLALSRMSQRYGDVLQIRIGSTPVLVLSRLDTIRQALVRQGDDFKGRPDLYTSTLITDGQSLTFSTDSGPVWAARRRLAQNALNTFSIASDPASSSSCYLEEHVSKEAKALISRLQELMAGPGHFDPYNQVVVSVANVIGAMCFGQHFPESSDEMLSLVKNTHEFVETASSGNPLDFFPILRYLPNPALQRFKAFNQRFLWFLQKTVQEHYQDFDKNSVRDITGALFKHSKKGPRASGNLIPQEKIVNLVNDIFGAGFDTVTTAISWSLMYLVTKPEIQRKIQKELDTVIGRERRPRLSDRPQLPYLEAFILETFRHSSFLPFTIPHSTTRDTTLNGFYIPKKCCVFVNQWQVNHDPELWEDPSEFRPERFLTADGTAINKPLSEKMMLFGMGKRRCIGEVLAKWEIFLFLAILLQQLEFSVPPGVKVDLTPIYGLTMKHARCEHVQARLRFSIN
Chain of 3',5'-cyclic-AMP phosphodiesterase 4B (Homo sapiens) (Q07343 whole entry, looked up): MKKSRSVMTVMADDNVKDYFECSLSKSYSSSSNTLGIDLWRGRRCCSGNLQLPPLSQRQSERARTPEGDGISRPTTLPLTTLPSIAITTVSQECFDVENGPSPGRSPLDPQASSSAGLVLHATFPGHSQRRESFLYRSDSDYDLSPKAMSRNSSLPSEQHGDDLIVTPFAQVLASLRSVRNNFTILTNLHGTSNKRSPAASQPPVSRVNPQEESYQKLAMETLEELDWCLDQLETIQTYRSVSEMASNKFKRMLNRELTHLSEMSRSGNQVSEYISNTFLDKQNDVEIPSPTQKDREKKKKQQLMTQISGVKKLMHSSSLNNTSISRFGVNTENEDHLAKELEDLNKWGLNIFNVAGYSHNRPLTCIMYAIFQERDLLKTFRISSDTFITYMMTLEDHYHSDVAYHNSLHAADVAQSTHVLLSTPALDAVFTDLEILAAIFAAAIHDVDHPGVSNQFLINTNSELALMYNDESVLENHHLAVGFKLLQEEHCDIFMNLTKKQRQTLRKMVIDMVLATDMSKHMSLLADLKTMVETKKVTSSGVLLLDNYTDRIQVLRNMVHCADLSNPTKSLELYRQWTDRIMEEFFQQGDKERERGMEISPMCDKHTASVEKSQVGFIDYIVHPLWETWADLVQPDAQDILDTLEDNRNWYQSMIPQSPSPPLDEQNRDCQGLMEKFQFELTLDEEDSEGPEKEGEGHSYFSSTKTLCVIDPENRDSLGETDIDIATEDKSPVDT
Chain of Cytochrome P450 3A4 (Homo sapiens) (P08684 whole entry, looked up): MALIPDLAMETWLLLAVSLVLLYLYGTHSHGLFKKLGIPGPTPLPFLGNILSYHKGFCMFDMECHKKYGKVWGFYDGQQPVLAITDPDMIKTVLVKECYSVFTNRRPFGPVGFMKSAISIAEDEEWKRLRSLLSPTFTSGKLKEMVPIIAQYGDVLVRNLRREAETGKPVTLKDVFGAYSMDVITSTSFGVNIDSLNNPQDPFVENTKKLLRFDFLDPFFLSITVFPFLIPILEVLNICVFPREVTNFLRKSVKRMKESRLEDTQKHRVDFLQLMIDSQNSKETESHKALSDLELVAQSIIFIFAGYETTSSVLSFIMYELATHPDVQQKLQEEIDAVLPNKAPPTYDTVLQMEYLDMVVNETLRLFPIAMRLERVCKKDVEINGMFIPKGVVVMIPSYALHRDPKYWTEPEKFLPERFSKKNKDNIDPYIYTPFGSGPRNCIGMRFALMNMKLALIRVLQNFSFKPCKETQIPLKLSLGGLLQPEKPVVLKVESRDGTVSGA
Chain of Ubiquitin carboxyl-terminal hydrolase 1 (Homo sapiens) (O94782 whole entry, looked up): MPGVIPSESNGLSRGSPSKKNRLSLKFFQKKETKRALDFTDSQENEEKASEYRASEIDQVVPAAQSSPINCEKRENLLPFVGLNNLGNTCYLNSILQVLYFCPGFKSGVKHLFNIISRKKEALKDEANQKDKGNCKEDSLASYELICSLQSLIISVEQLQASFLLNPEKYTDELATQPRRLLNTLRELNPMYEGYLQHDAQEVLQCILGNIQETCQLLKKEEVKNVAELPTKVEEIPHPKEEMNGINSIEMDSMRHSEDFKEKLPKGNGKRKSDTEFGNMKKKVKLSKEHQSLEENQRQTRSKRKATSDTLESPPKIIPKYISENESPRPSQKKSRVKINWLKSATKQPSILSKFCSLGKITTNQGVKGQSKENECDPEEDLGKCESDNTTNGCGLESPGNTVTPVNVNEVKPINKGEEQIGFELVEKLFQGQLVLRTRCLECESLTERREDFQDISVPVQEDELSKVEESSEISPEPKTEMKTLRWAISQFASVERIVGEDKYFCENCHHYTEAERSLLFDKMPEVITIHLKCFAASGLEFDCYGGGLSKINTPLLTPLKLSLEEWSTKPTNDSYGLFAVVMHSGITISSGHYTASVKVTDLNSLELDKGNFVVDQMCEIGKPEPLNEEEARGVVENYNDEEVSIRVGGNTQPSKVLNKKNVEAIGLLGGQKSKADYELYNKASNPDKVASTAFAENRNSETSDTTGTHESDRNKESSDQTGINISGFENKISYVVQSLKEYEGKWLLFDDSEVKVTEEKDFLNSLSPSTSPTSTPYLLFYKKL
Chain of Glucocorticoid receptor (Homo sapiens) (P04150 whole entry, looked up, the tested form may be a part): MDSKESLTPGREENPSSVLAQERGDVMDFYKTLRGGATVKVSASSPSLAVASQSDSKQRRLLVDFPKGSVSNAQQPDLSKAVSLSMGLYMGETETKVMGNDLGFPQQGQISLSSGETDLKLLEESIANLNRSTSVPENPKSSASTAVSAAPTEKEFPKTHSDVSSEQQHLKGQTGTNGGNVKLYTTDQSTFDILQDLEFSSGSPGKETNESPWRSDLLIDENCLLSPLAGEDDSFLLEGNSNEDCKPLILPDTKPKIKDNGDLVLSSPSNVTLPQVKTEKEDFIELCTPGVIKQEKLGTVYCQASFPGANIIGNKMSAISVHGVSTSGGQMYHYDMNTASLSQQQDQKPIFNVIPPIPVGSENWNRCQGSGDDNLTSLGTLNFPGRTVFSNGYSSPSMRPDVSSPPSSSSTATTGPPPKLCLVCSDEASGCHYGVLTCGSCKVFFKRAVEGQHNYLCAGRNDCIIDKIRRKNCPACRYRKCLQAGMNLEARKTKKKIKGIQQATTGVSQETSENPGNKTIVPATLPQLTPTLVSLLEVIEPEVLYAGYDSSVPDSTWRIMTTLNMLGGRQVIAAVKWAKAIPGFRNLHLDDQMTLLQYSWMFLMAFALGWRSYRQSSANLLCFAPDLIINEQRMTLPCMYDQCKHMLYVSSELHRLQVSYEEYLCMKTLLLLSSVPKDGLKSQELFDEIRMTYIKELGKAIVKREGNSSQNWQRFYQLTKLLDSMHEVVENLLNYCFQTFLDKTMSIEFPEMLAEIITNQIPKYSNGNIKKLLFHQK
Chain of Cytochrome P450 2C19 (Homo sapiens) (P33261 whole entry, looked up): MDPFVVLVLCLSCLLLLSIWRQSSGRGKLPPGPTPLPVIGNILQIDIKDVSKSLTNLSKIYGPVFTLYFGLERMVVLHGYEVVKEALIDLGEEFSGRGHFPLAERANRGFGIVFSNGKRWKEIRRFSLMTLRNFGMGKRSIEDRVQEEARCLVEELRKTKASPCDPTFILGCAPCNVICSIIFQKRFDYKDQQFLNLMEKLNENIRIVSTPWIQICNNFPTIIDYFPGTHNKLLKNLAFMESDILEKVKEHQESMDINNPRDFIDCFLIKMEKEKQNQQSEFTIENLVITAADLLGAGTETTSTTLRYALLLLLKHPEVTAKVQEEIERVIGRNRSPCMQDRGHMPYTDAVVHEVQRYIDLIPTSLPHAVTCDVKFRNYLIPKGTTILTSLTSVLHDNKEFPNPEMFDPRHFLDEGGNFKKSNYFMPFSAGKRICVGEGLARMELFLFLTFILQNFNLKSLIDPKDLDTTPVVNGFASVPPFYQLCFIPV

Row | Structure (SMILES) | Potency [1] | activity change, negative = inhibition [2] | Potency [3] | activity change, negative = inhibition [4] | activity, negative = inhibition [5] | Potency [6] | Potency [7] | Potency [8] | activity change, negative = inhibition [9] | max response [9, 18] | max response [9, 19] | Potency [10] | Potency [11] | Potency [12] | Potency [13] | Potency [14] | outcome [15] | Potency [16] | Potency [17]
1 | O=c1cnc2cnc(Nc3ccccc3)nc2n1C1CC1 | > 11.4 µM (inactive) | -23.3% (inactive) | 0.631 µM (active) | -2.7% (inactive) | -21.3% (inactive) | > 9.22 µM (inactive) | > 46 µM (inactive) | inactive | -0.874% (inactive) | 4.87% | 2.12% | 2 µM (active) | 2.51 µM (active) | 1.58 µM (active) | inactive | inactive |  |  | 
2 | COCCn1c(=O)c(-c2cc(F)cc(F)c2)nc2cnc(N3CCOCC3)nc21 | > 11.4 µM (inactive) | 11.2% (inactive) | 12.6 µM (active) | 18.8% (inactive) |  | > 9.22 µM (inactive) |  |  | 6.45% (inactive) | 22.1% | 26.7% | inactive | inactive | inactive | inactive | inactive | inactive | inactive | 
3 | COc1ccc(CNc2ccnc(-c3ccc4c(c3)OCO4)n2)c(OC)c1 | > 11.4 µM (inactive) | -15% (inactive) | 1.26 µM (active) | -5.96% (inactive) | -2.09% (inactive) | > 46 µM (inactive) | > 46 µM (inactive) | inactive | 4.67% (inactive) | 13.5% | 17.1% | inactive | inactive | inactive | inactive | inactive | inactive |  | 
4 | COCCn1c(=O)c(C)nc2cnc(N3CCN(C)CC3)nc21 | > 11.4 µM (inactive) | -5.64% (inactive) | 15.8 µM (active) | 4.52% (inactive) | -3.76% (inactive) |  | > 46 µM (inactive) |  | 2.08% (inactive) | 3.08% | 2.85% | inactive | inactive | inactive | inactive | inactive | inactive | inactive | 
5 | CN(C)c1ncc2nc(-c3cccc(C#N)c3)c(=O)n(CCC#N)c2n1 | > 11.4 µM (inactive) | -2.98% (inactive) | inactive | 4.07% (inactive) | -8.5% (inactive) |  | > 46 µM (inactive) |  | 1.84% (inactive) | 5.81% | 7.25% | inactive | inactive | inactive | inactive | inactive | inactive | inactive | 
6 | CN(C)c1ccc(-c2cc(Nc3ccc(F)cc3)ncn2)cc1 | > 11.4 µM (inactive) | -18.2% (inactive) | 0.398 µM (active) | -8.8% (inactive) | -12% (inactive) | > 46 µM (inactive) | > 46 µM (inactive) | inactive | 8.67% (inactive) | -11.3% | -0.85% | 11.2 µM (active) | 14.1 µM (active) | inactive |  | inactive | inactive | inactive | 2 µM (active)
